# Test results taken from PubChem BioAssay AID624304 (Sanford-Burnham Center for Chemical Genomics, 2012).
# Screen size: about 360,000 compounds; about 1,800 (0.5%) were called active.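 Rule for the calls: active = interference check ratio from 0.5 to 1.5 plus GFP to RFP signal ratio inhibition reaching or exceeding a fixed threshold (cut at about 30% in these data, passing the limit was not always enough); inactive = the rest.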 The entries come from a sample that favours actives as a whole.
# Experiment: suppressors of acrylamide-induced Pgst-4::GFP reporter in worms, primary screen, SKN-1 inhibitor project, whole organism, uHTS, GFP/RFP fluorescence ratio, strain VP596 (AID 624304)
# Settings: C. elegans VP596 Pgst-4::GFP/RFP ratio, 24 h, at 21.8 µM, hits give high values
row,Structure (SMILES),inhibition
1,Cc1ccc(OCCNC(=O)CNC(=O)c2ccc(C)c(C)c2)cc1,5.58% (inactive)
2,O=C(CC(O)(C(F)(F)F)C(F)(F)F)Nc1ccc(Cl)c(Cl)c1,50.1% (active)
3,Cc1nc2c(-c3ccc(F)cc3)c(C)nn2c(C)c1CCC(=O)N1CCN(c2ccccn2)CC1,-5.8% (inactive)
4,Oc1cccc2cc(-c3ccncc3)cnc12,-1.84% (inactive)
5,Cn1c(=NC(=O)c2ccco2)sc2cccc(F)c21,7.91% (inactive)
6,COCCn1cnnc1SCC(=O)Nc1cccc(S(=O)(=O)N2CCCCC2)c1,47% (active)
7,N#CC1=C(N)Oc2c(sc3ccccc23)C1c1ccco1 (configuration not stated),35% (active)
8,Fc1cccc2ncnc(OCc3ccccc3)c12,3.79% (inactive)
9,O=C(CCCN1C(=O)/C(=C/c2cccs2)SC1=S)Nc1ccc(O)cc1,38.3% (active)
10,Oc1ccc(N=Nc2nccs2)c(O)c1,40.3% (active)
11,CC(=O)Oc1ccc(C(=O)Nc2nccs2)cc1,3.06% (inactive)
12,Cc1cc(C(=O)COc2ccccc2[N+](=O)[O-])c(C)n1-c1cccc(S(=O)(=O)N2CCOCC2)c1,7.44% (inactive)
13,Cc1ccc(-c2nc(-c3ccncc3)no2)c(C)c1,37% (active)
14,Cc1c(C=O)c2ccccc2n1CC(=O)O,-4.35% (inactive)
15,CCCC1C(=O)N2C(N(C)C)=Nc3ccc(C)cc3N2C1=O (configuration not stated),11.9% (inactive)
16,CC(Cc1cccs1)N(Cc1ccc(Cl)cc1)C(=O)c1ccncc1 (configuration not stated),8.76% (inactive)
17,COc1cccc(NC(=O)CC(c2ccc(OC(C)C)cc2)c2ccccc2OC)c1 (configuration not stated),-0.0853% (inactive)
18,N#CC1(Nc2ccc3c4c(cccc24)CC3)CCCCC1,8.67% (inactive)
19,C[C@H]1CN([C@@H](C)CO)C(=O)CCCn2cc(nn2)CO[C@@H]1CN(C)C(=O)Nc1ccccc1,1.2% (inactive)

row,Structure (SMILES),inhibition
1,CCn1cnc2scc(-c3ccc(C)c(C)c3)c2c1=O,9.07% (inactive)
2,Cc1ccc(NC(=O)NC(=O)CSc2nnc(-c3ccc(OC(F)F)cc3)n2N)c(C)c1,1.8% (inactive)
3,CC1CN(C(=O)CCC(=O)NCCCN2CCC(Cc3ccccc3)CC2)c2cc(Cl)ccc2O1 (configuration not stated),14.9% (inactive)
4,CCc1ccc2oc(-c3ccc(N)cc3)nc2c1,39.8% (active)
5,Cn1nc(C(C)(C)C)c([N+](=O)[O-])c1C(N)=O,11.7% (inactive)
6,CCOc1ccc(NC(=O)N(CCC(C)C)C(C)c2ccco2)cc1 (configuration not stated),-11.7% (inactive)
7,COc1ccccc1-c1cc(NC(C)=O)c2ncc(-c3ccc(F)cc3)n2c1,18.1% (inactive)
8,O=C(O)CCCN1C(=O)C2C3c4ccccc4C(c4ccccc43)[C@@H]2C1=O (some centres not stated),-5.65% (inactive)
9,Clc1ccc(COn2c(-c3ccc(Cl)cc3Cl)nc3ncccc32)cc1,28.6% (inactive)
10,O=C(CCCNS(=O)(=O)c1cccc2nsnc12)NCCN1CCN(c2ccccc2F)CC1,-3.19% (inactive)
11,COCCNC(=O)c1ccc(N2CCC3(CC2)OCCO3)c([N+](=O)[O-])c1,-6.38% (inactive)
12,Cc1cc(N)n(-c2ccc(S(=O)(=O)N3CCCC3)cc2[N+](=O)[O-])n1,-11.2% (inactive)
13,O=S(=O)(NC1CC2CCC1C2)c1ccc(Cl)cc1 (configuration not stated),8.97% (inactive)
14,CCc1nc2c(OCC(=O)C(C)(C)C)cccn2c1N(C)C(=O)c1ccccc1F,15.8% (inactive)
15,CCCCCCCCCCCCN1C(=O)CSC1c1cccnc1 (configuration not stated),-6.65% (inactive)
16,CCCc1cc(C(=O)Nc2ccc(Cl)cn2)cs1,35% (active)
17,CCn1c(SCC(=O)Nc2nc(C)cs2)nnc1C(C)NC(=O)c1ccccc1 (configuration not stated),-5.72% (inactive)
18,Cc1ccc(C(NC(=O)C2CCN(CCOc3ccc(Cl)cc3Cl)CC2)c2ccccn2)cc1 (configuration not stated),-6.91% (inactive)
19,Fc1cccc(Cl)c1COc1ccc(-c2nnco2)cc1,23.1% (inactive)

row,Structure (SMILES),inhibition
1,Cc1cc(C)c2c(-n3cccc3)c(NC(=O)OCc3ccccc3)sc2n1,39.1% (active)
2,Cc1nc2nc(CSc3nc4ccccc4s3)cc(=O)n2[nH]1,31.9% (active)
3,O=C(NCCc1cccc(F)c1)C1CCCN(c2nc3ccccc3s2)C1 (configuration not stated),10.3% (inactive)
4,CCCSC(=S)NC1CCS(=O)(=O)C1 (configuration not stated),10.7% (inactive)
5,CCN1CCN(c2sc(S(C)(=O)=O)nc2S(=O)(=O)c2ccc(Cl)cc2)CC1,-10.1% (inactive)
6,N#CC(=C1CCCC1)c1nc(-c2ccc(Cl)cc2)cs1,-17.2% (inactive)
7,O=C(c1ccc(Cl)cc1)n1cnc2ccccc21,11.4% (inactive)
8,Nc1cc(C(F)(F)F)ccc1N1CCOCC1,2.47% (inactive)
9,C/C(N)=C(/C#N)C(=O)COC(=O)c1cc(-c2ccc(C)cc2)nc2ccccc12,-3.83% (inactive)
10,FC(F)(F)c1ccnc(Oc2ccc(C3=NCCS3)cc2)c1,44.7% (active)
11,COc1ccc(CC(NC(C)=O)C(=O)NC2CCN(C(=O)Nc3ccc(C#N)cc3)CC2)cc1OC (configuration not stated),11.3% (inactive)
12,O=Cc1c(Cl)cccc1Cl,2.42% (inactive)
13,CC1CN(c2nc(Nc3ccccc3)nc(N)c2[N+](=O)[O-])CC(C)O1 (configuration not stated),38% (active)
14,O=C(NCCc1nnc2ccc(SCC(=O)N3CCOCC3)nn12)c1ccccc1,9.19% (inactive)
15,Cc1ccc2cc(CCNC(=O)c3c(-c4ccccc4Cl)noc3C)c(=O)[nH]c2c1,11.2% (inactive)
16,O=C(OCC(=O)N1CCCC1=O)c1cc(S(=O)(=O)N2CCOCC2)ccc1Cl,6.4% (inactive)
17,O=S(=O)(c1cccs1)N1CCc2ccccc2C1,-31.6% (inactive)
18,O=C(NCCCn1ccnc1)c1cc(-c2ccccc2)on1,8.95% (inactive)
19,Cc1c(Cl)c([N+](=O)[O-])nn1CC(=O)NCCCN1CCOCC1,28.4% (inactive)
